C diff growth: C. difficile growth inhibitors, primary screen, HTS | Clostridium difficile clinical isolate growth, OD600, 24 h; stronger effect = lower value | growth activity, negative = inhibition, % at 16 µg/mL (by protocol) | 86,000 compounds, 0.25% hits;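 active = mean growth activity at or below -80% and every replicate also at or below -80%; inconclusive = mean at or below -80% but some replicate above -80%; inactive = mean growth activity above -80%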
Pf Dd2 growth: P. falciparum Dd2 growth inhibitors, primary screen, SYBR Green fluorescence, single dose replicates; 72 h; stronger effect = lower value; activity change, % at 10 µM; 94,000 compounds, 2.3% hits; in the data active = activity change below about -80%; inconclusive = no clear call, values can overlap the other calls
T cruzi growth-1: T. cruzi intracellular proliferation inhibitors, primary screen, cell-based, beta-gal Tulahuen parasites, NIH3T3 host, luminescence; T. cruzi beta-gal in NIH3T3, GalScreen luminescence, 90 h; inhibition, % at 8.34 µM; 77,000 compounds, 5.9% hits;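 active = mean inhibition above about 93%, with at least 55% of replicates each passing it, limit read from the data, passing the limit was not always enough; inconclusive = only one of those two conditions holds; inactive = neither condition holds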
T cruzi growth-2: T. cruzi intracellular proliferation inhibitors, confirmation, cell-based, NIH3T3 host, beta-gal parasite, luminescence, cherry-pick; shares compounds with T cruzi growth-1; AID 651739, 2012; 5,600 compounds, 72% hits; T. cruzi beta-gal in NIH3T3, GalScreen luminescence, 90 h; inhibition, % at 8.35 µM;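 active = mean replicate inhibition above about 95% and at least 55% of replicates individually reaching it, limit read from the data; inconclusive = only one of the two criteria is met; inactive = neither criterion is met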
T cruzi growth-3: inhibitors of intracellular T. cruzi replication, confirmation, NIH3T3 host cells, beta-gal parasites, cherry-pick, set 2. shares compounds with T cruzi growth-1. AID 651740, 2012. 5,600 compounds, 21% hits. inhibition, % at 2.09 µM. T. cruzi beta-gal in NIH3T3, GalScreen luminescence, 90 h;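 active = mean inhibition above about 95%, with at least 55% of replicates also reaching it, limit read from the data; inconclusive = meets just one of the two conditions; inactive = meets neither condition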
3T3 cytotox: cytotoxicity in mouse NIH/3T3 fibroblasts, confirmation, cytotoxicity control for T. cruzi proliferation inhibitor project, cell-based, cherry-pick, single point | NIH/3T3 viability, CellTiter-Glo ATP luminescence, 90 h | cytotoxicity (signal decrease), % at 8.35 µM | 5,600 compounds, 14% hits | shares compounds with T cruzi growth-1;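 active = mean signal decrease across replicates above about 35% based on untreated-well scatter, with enough replicates individually passing, limit read from the data; inconclusive = no rule stated though some were filed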
3T3 cytotox 2: NIH/3T3 fibroblast cytotoxicity, confirmation, cytotoxicity control, cell-based, cherry-pick, single point, set 2. shares compounds with T cruzi growth-1. NIH/3T3 viability, CellTiter-Glo ATP luminescence, 90 h. 5,600 compounds, 56% hits. inhibition, % at 24.9 µM. AID 651744, 2012;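 active = mean loss of cell viability signal at or above a set limit, and enough replicates individually reaching it; inconclusive = meets only the mean limit or only the replicate share; inactive = meets neither condition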
A number is an active result; . = inactive; ? = inconclusive; / = not tested or not shown. Compounds with a hit are over-represented: about 6.7% of the library has one in this group of screens.

SMILES | C diff growth | Pf Dd2 growth | T cruzi growth-1 | T cruzi growth-2 | T cruzi growth-3 | 3T3 cytotox | 3T3 cytotox 2
CCCNC(=O)N(C)C[C@H]1Oc2cc(-c3cccnc3)ccc2S(=O)(=O)N([C@H](C)CO)C[C@@H]1C | . | . | . | / | / | / | /
CCS(=O)(=O)N1CCCCN2[C@H](CO)[C@@H](c3ccc(C#Cc4ccccc4OC)cc3)[C@H]2C1 | . | . | 121.7 | 100.5 | . | 45.4 | 85.3
C[C@H](CO)N1C[C@H](C)[C@@H](CN(C)Cc2ccc(Cl)c(Cl)c2)Oc2ccc(NC(=O)C3CC3)cc2CC1=O | . | . | 115 | 105 | . | . | .
C[C@H](CO)N1C[C@H](C)[C@@H](CN(C)C)OCCCC[C@H](C)Oc2ccc(NC(=O)Nc3ccc(F)cc3)cc2C1=O | . | . | . | / | / | / | /
N#C[C@@H]1[C@H](c2ccc(C#Cc3ccccc3F)cc2)[C@@H](CO)N1C(=O)C1CCCC1 | . | . | / | / | / | / | /
COc1ccccc1C(=O)N1C[C@@H]2[C@H](c3ccccc31)[C@@H](CO)N2C(=O)C1CC1 | . | . | . | / | / | / | /
COCC(=O)N(C)C[C@@H]1[C@H](c2ccc(-c3cccnc3)cc2)[C@@H](CO)N1C(C)=O | . | . | 99.9 | . | . | . | .
C=CCOC(=O)[C@@H]1[C@H]2C(=O)O[C@H](c3ccccc3)[C@H](c3ccccc3)N2[C@H](c2ccc(OCCOC(=O)[C@@H]3C[C@@H]4C(=O)NCC(=O)N4[C@@H]3c3ccc(O)cc3)cc2)[C@@]12C(=O)Nc1ccc(I)cc12 | . | / | / | / | / | / | /
CCC(=O)N1CCCCN2[C@H](CO)[C@H](c3ccc(-c4ccc(F)cc4)cc3)[C@@H]2C1 | . | . | 105.8 | . | . | . | 53.5
C[C@@H]1CCCCO[C@H](CN(C)C(=O)Nc2ccc(C(F)(F)F)cc2)[C@H](C)CN([C@H](C)CO)C(=O)c2cc(NC(=O)c3ccccc3)ccc2O1 | . | . | 102 | 110 | 106 | . | .
CC=Cc1ccc2n(c1=O)C[C@@H]1[C@@H](CO)[C@H](C(=O)NCC3CC3)N(CCC)[C@H]21 (mixture of isomers) | . | . | / | / | / | / | /
C[C@H]1CCCCO[C@@H](CN(C)S(=O)(=O)c2ccccc2)[C@@H](C)CN([C@@H](C)CO)C(=O)c2cc(NS(=O)(=O)c3ccccc3)ccc2O1 | / | . | . | / | / | / | /
C[C@@H]1CCCCO[C@H](CN(C)C(=O)Nc2ccc(C(F)(F)F)cc2)[C@@H](C)CN([C@H](C)CO)C(=O)c2cc(NS(=O)(=O)c3ccccc3)ccc2O1 | . | . | . | / | / | / | /
C/C=C/c1ccc([C@H]2[C@@H](CNC(=O)CC3CC3)N(C(C)=O)[C@H]2CO)cc1 | . | . | . | / | / | / | /
C[C@H](CO)N1C[C@H](C)[C@H](CN(C)S(=O)(=O)c2cccs2)Oc2ncc(C#Cc3ccc(F)cc3)cc2C1=O | . | . | 112 | 106 | . | . | .
CC(C)NC(=O)N(C)C[C@@H]1Oc2c(NC(=O)C3CCOCC3)cccc2C(=O)N([C@H](C)CO)C[C@H]1C | . | . | . | / | / | / | /
CCCC#Cc1ccc2c(c1)O[C@H](CN(C)Cc1cccnc1)[C@H](C)CN([C@H](C)CO)S2(=O)=O | . | . | 114.6 | 105.5 | . | 52.5 | 31.3
O=C(C[C@H]1C=C[C@H](NC(=O)Nc2cc(F)ccc2F)[C@@H](CO)O1)NCc1ccc2c(c1)OCO2 | . | . | . | / | / | / | /
COc1ccc(NC(=O)N2CCCCN3[C@H](CO)[C@@H](c4ccc(C#Cc5ccccc5)cc4)[C@H]3C2)cc1 | . | . | 107 | 96 | 104 | 91 | 104
C[C@H]1CN([C@@H](C)CO)C(=O)Cc2cc(NC(=O)Nc3cccc4ccccc34)ccc2O[C@H]1CN(C)Cc1ccc(-c2ccccc2)cc1 | . | . | . | / | / | / | /
C[C@@H]1CCCCO[C@H](CN(C)CC2CCCCC2)[C@H](C)CN([C@@H](C)CO)C(=O)c2cc(NC(=O)Nc3ccccc3)ccc2O1 | . | . | . | / | / | / | /
CCCC#Cc1ccc2c(c1)O[C@H](CN(C)Cc1cccnc1)[C@H](C)CN([C@@H](C)CO)S2(=O)=O | . | . | 109.4 | 98.9 | . | 54.3 | ?
O=C(C[C@@H]1C[C@H]2c3cc(NC(=O)NC4CCCC4)ccc3O[C@H]2[C@@H](CO)O1)NCc1ccc(-c2ccccc2)cc1 | . | . | . | / | / | / | /
COCC(=O)N(C)C[C@H]1Oc2ncc(C#Cc3ccccc3)cc2C(=O)N([C@@H](C)CO)C[C@@H]1C | . | . | . | / | / | / | /
O=C(C[C@@H]1CC[C@H](NC(=O)C2CCC2)[C@@H](CO)O1)NCc1ccccc1Cl | . | . | . | / | / | / | /
SMILES | C diff growth | Pf Dd2 growth | T cruzi growth-1 | T cruzi growth-2 | T cruzi growth-3 | 3T3 cytotox | 3T3 cytotox 2
COc1ccccc1C#Cc1ccc([C@H]2[C@H](C#N)N(C(=O)C3CCCCC3)[C@H]2CO)cc1 | . | . | / | / | / | / | /
C[C@@H]1CCCCO[C@H](CN(C)S(=O)(=O)c2ccc(Cl)cc2)[C@H](C)CN([C@@H](C)CO)C(=O)c2cc(NS(=O)(=O)c3ccc(F)cc3)ccc2O1 | . | . | . | / | / | / | /
Cc1ccccc1CN(C)C[C@@H]1OCc2cn(nn2)CCCC(=O)N([C@H](C)CO)C[C@@H]1C | / | . | . | / | / | / | /
O=S(=O)(c1ccccc1)N1CCCCN2[C@H](C1)[C@H](c1ccc(C#Cc3ccccc3)cc1)[C@@H]2CO | . | . | ? | 101.1 | . | ? | 104.7
C[C@H](CO)N1C[C@H](C)[C@H](CN(C)Cc2ccc3c(c2)OCO3)Oc2ccc(NC(=O)NC3CCCCC3)cc2C1=O | . | . | 100 | ? | 97 | . | 51
N#C[C@H]1N[C@H](CO)[C@H]1c1ccc(C#Cc2ccccc2F)cc1 | . | . | . | / | / | / | /
C[C@H](CO)N1C[C@H](C)[C@@H](CN(C)Cc2ccc(Oc3ccccc3)cc2)Oc2ccc(NC(=O)CCN3CCOCC3)cc2C1=O | . | . | . | / | / | / | /
CCCC#Cc1ccc2c(c1)O[C@H](CN(C)Cc1cncnc1)[C@H](C)CN([C@@H](C)CO)S2(=O)=O | . | . | . | / | / | / | /
Cc1cccc(S(=O)(=O)N2C[C@H](O)COC[C@@H]3O[C@@H](CC(=O)Nc4ccc(-c5ccccc5)cc4)CC[C@H]32)c1 | . | . | 111.3 | 96.8 | ? | 59.7 | 78.4

Compound activity as filed in PubChem BioAssay.
